Assay outcomes deposited in PubChem by National Center for Advancing Translational Sciences (NCATS).
This excerpt belongs to a sample that is enriched for hits.
Cruzain inh Det: cruzain (T. cruzi) inhibition with detergent | P25779 | purified cruzain, Z-FR-AMC fluorescence, 0.01% Triton | Potency, µM, hits mostly inhibitors | 0.43% of 200,000 active | AID 1478; active means well fitted curve in the direction sought with a large enough effect; inconclusive means small, poorly fitted or top-dose-only effect, or another doubt; inactive means no such curve, though single readings can be large; an effect the other way counts as inactive or inconclusive; further: nearly all actives have a fitted effect of over 40% in size
Target sequence (P25779 123-467 limits assumed): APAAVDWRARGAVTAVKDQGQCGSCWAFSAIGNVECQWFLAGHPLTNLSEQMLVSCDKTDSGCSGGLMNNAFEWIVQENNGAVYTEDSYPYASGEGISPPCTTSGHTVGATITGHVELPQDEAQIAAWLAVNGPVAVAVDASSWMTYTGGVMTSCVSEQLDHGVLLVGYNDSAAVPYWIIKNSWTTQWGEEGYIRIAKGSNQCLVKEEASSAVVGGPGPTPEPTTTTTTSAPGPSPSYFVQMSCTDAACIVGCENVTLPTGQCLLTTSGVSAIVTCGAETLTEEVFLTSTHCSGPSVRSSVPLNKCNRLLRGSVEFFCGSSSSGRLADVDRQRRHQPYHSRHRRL
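Steps: dispense cruzain (1.5 nM final) in acetate buffer pH 5.5 with DTT and 0.01% Triton X-100; pin-transfer compounds; incubate 15 min RT; add Z-FR-AMC (2 uM final); read fluorescence every 30 s, using the 60 s intensity change.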
NS1 inh: influenza NS1 inhibition | Potency, µM (series often up to 46.1 µM) | 0.4% of 270,000 active; further: actives are rising curves; nearly all actives have a fitted effect of over 50% in size
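Read-out: OD600 growth recovery of NS1-expressing budding yeast. Cells grown overnight at 30C in -URA glucose medium, washed, resuspended and diluted 1:100 in 2% galactose assay medium, pH 6.0. Same strain lacking NS1 served as positive control.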
Cruzain noTriton: cruzain (T. cruzi) inhibition without detergent. P25779. purified cruzain, Z-FR-AMC fluorescence, no detergent. Potency, µM, actives largely listed as inhibitors. 2.3% of 200,000 active. AID 1476; active means well fitted curve in the direction sought with a large enough effect; inconclusive means small, poorly fitted or top-dose-only effect, or another doubt; inactive means no such curve, though single readings can be large; an effect the other way counts as inactive or inconclusive; further: nearly all actives have a fitted effect of over 40% in size
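Purified cruzain at 1.5 nM, pre-incubated 15 min with compound at room temperature in 100 mM sodium acetate pH 5.5, 5 mM DTT, 0.00005% Triton X-100. Reaction started with 2 uM Z-FR-AMC; AMC fluorescence increase over 60 s gives rate.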
Flu NS1 inh: validation of influenza NS1 protein function inhibitors. shares compounds with NS1 inh. influenza NS1 function cell assay, 15-point titration. activity change, negative = inhibition, % at 32.9 µM. 1,400 tested, under 10 active
Flu PR8 replic: reduces influenza A/PR/8/34 replication in MDCK cells; shares compounds with NS1 inh; MDCK infected influenza A/PR/8/34, virus titer TCID50; stronger effect = lower value; virus titer (log TCID50), log10 TCID50 at 5 µM; 30% of 95 active; AID 504647; call rule not given here
A number is an active result; - = inactive; ? = inconclusive; . = no result given. Unless noted, the call rests on the fitted dose curve.

SMILES	Cruzain inh Det	NS1 inh	Cruzain noTriton	Flu NS1 inh	others
Cc1cc2cc(CCNS(=O)(=O)c3ccc(F)cc3)c(=O)[nH]c2cc1C	.	-	.	.
Cc1[nH]c2ccc(-c3nnc(SCC(=O)NCc4ccco4)n3Cc3ccccc3)cc2c1C	-	3.5µM	-	-
CC(CNC(=O)c1ccc(CSc2nc3ccncc3n2Cc2cccc(F)c2)cc1)c1ccccc1 (stereo unspecified)	-	.	-	.
COC(=O)C1CCN(C(=O)COC(=O)COc2ccc(C#N)cc2)CC1	.	-	.	.
COC(=O)[C@@]1(Cc2ccc(F)cc2)[C@H]2c3cc(C(=O)N4CCCC4)n(CCc4c[nH]c5ccc(OC)cc45)c3C[C@H]2CN1C(=O)c1ccccc1	-	13µM	?	-
Cc1ccc(CNC(=O)CSc2cc(C)[nH]c(=O)n2)cc1	-	.	-	.
ClC1=C(Cl)C2(Cl)C3C4C=CC(C4)C3C1(Cl)C2(Cl)Cl (stereo unspecified)	-	.	-	.
Cc1ccccc1C1C2=C(Nc3[nH]n(-c4ccccc4)c(=O)c31)c1ccccc1C2=O (stereo unspecified)	-	11.2µM	?	-
Nc1nnc(SCC(=O)c2ccccc2)s1	-	-	-	.
O=C(CSc1nc2ccccc2c(=O)n1-c1ccc(F)cc1)Nc1ccc2c(c1)CCC2	-	?	?	.
COc1ccc(S(=O)(=O)n2nc(OC(=O)c3c(-c4ccccc4Cl)noc3C)cc2N)cc1	-	10µM	?	-
CCCCc1cc(=O)oc2cc(C)cc(OCC(=O)N[C@@H](CSCc3ccccc3)C(=O)O)c12	.	-	.	.
COc1ccc(-n2c(/C=C/c3cccc4ccccc34)nc3ccccc3c2=O)cc1OC	-	.	?	.
CC1C/C(=N\NC(=S)NCc2ccccc2)CC(C)(C)C1 (stereo unspecified)	-	?	-	?
Cn1ccnc1SCC(=O)Nc1ccc2c(c1)COC2=O	-	-	-	.
Cc1cc[n+](CC(=O)c2cc3ccccc3oc2=O)cc1	-	?	-	.
c1ccc(Oc2ccc(-c3ccnc4ncnn34)cc2)cc1	.	-	.	.
CCOC(=O)N1CCC(NC(=O)c2ccccc2C(=O)O)CC1	.	?	.	-
COc1ccccc1CN(Cc1nc2ccccc2c(=O)[nH]1)S(=O)(=O)c1ccc2ccccc2c1	-	-	-	.
Cc1cc2c(NS(=O)(=O)c3ccc(F)cc3)cccc2nn1	.	-	.	.
CN(C)S(=O)(=O)c1cccc(-c2nnc(SCc3cc(Cl)cc4c3OCOC4)n2N)c1	-	-	-	.
COC(=O)CN1C(=S)N(Cc2ccccc2)C(=O)C1CC(=O)Nc1ccc(Br)cc1 (stereo unspecified)	-	11.2µM	?	-
COc1cc(C)ccc1OCCOc1c(Cl)cc(Cl)cc1Cl	-	-	-	.
Cc1ccccc1-n1ncc2c1CC(C)(C)CC2NC(=O)CCN1Cc2ccccc2C1=O (stereo unspecified)	.	-	.	.
c1nc(NC2CCCCCC2)c2[nH]cnc2n1	-	10µM	-	-
SMILES	Cruzain inh Det	NS1 inh	Cruzain noTriton	Flu NS1 inh	others
CN(C)Cc1ccccc1-c1cc(-n2ccnc2)ncn1	-	.	-	.
O=C(OCC(=O)N(C1CCCCC1)C1CCCCC1)c1ccncc1	-	-	-	.
O=C(Nc1cccc(Cl)c1)C1CCCN1S(=O)(=O)c1cccc2cccnc12 (stereo unspecified)	-	.	?	.
O=C1c2ccccc2C(=O)N1c1nc2nccc(-c3ccccc3)n2n1	-	?	-	-
CCCOc1ccc(NC(=O)CC2C(=O)N(Cc3ccccc3)C(=S)N2Cc2cccs2)cc1 (stereo unspecified)	-	3.55µM	?	-
N#Cc1ccc2c(c1)NC(=O)C1CCCN21 (stereo unspecified)	.	-	.	.
COc1cc(NC(=O)COC(=O)CC(C)(C)C)c(C)cc1[N+](=O)[O-]	-	-	-	.
COc1ccc(C(=O)Nc2c(N)nc(SCC(=O)Nc3ccc(NC(C)=O)cc3)[nH]c2=O)cc1OC	.	22.4µM	.	-
CC1CCN(c2[nH]c(=S)c(C#N)c3c2CCCC3)CC1	-	-	-	.
COc1ccc(-n2cnnc2SCC(=O)c2ccc(S(=O)(=O)N3CCOCC3)cc2)cc1	-	1.8µM	?	-
COc1ccc(NC(=O)Cn2c(=O)n(Cc3nc(-c4ccccc4)no3)c(=O)c3cc4c(cc32)OCO4)c(OC)c1	-	.	-	.
CCc1cc(=O)oc2cc(C)cc(OCC(=O)N[C@@H](CSCc3ccccc3)C(=O)O)c12	.	10µM	.	-	Flu PR8 replic=7.33
CC1CCCC(NC(=O)C2CCN(S(=O)(=O)N3CCCCCC3)CC2)C1C (stereo unspecified)	-	-	-	.
C(=N\N1CCN(Cc2cccc3ccccc23)CC1)/c1cccnc1	-	10µM	-	-
N#CC(C(=O)NC1CCCCC1)c1nc2ccccc2nc1N1CCOCC1 (stereo unspecified)	-	-	-	.
CCCCC(CC)C(=O)NCCCN1CCN(CCCNC(=O)C(CC)CCCC)CC1 (stereo unspecified)	-	-	-	.
N#Cc1c(-c2ccco2)nc(SCC(=O)Nc2cccc(Cl)c2)[nH]c1=O	-	-	-	.
COc1ccc(Cn2c(=O)[nH]c3cc(C(=O)NC4CCN(Cc5ccccc5)CC4)ccc32)cc1	.	-	.	.
Cc1nc(NC(=O)c2ccccc2)sc1Cc1ccc2c(c1)OCO2	-	-	?	.
CCOC(=O)C(NC(=O)c1ccc(Cl)cc1Cl)(Nc1ccc(C)cc1)C(F)(F)F (stereo unspecified)	-	-	-	.
COc1cccc(OCCNC(=O)c2cc(OC)c(OC)c(OC)c2)c1	.	-	.	.
c1ccc(-c2ccc(C3=Nn4c(Cn5nnc6ccccc65)nnc4SC3)cc2)cc1	-	13µM	?	?
CC1Oc2ccccc2N(CC(=O)N2CCCc3ccccc32)C1=O (stereo unspecified)	-	-	-	.
Cc1ccc(C(=O)Nc2ccc(N3CCN(S(C)(=O)=O)CC3)cc2)cc1C	.	-	.	.
O=C(Nc1ccccc1Cl)c1cccc(NC(=O)C2CCCC2)c1	.	-	.	.
SMILES	Cruzain inh Det	NS1 inh	Cruzain noTriton	Flu NS1 inh	others
Cc1cccc(Cn2c(SCc3ccc(C(=O)NC4CCCCC4)cc3)nc3ccncc32)c1	-	.	-	.
Cc1nn(CC(=O)NCC(C)c2ccccc2)c(=O)c2cc(-c3ccccc3)nn12 (stereo unspecified)	.	-	.	.
Cc1cc(C)n2nc(-c3ccc(F)cc3)nc2n1	-	-	-	.
C[C@@H]1C[C@H](OC(=O)c2ccccc2O)CC(C)(C)C1	-	.	-	.
CS(=O)(=O)n1nc(-c2ccc(Cl)cc2)nc1N	.	-	.	.
COc1ccc(NC(=O)COC(=O)c2ccc(OCc3ccc(Cl)cc3Cl)c(OC)c2)c(OC)c1	-	-	?	.
O=C(Nc1cccc(-c2nc3cccnc3s2)c1)c1cccnc1Cl	.	-	.	.
CC(C)(CO)Nc1nc(Nc2ccccc2)nc(Nc2ccccc2)n1	-	-	-	.
CCOc1ccc(NC(=O)C/C(C)=N/NC(=O)c2cnccn2)cc1	.	-	.	.
